# Source: PubChem BioAssay (NCATS)
# Inconclusive results are not listed. Active and inactive are the calls of the source. Calls come from the whole dose curve; as a rule, active = well fitted curve in the direction sought with a large enough effect in the repeat runs; inconclusive = weak or mixed curves; inactive = no such curve, though single readings can be large; an effect the other way counts as inactive or inconclusive.
# How the values were obtained:
# [1] = target: Cytochrome P450 2D6 (Homo sapiens) (UniProt P10635); assay: Cytochrome P450 family 2 subfamily D member 6 (CYP2D6) small molecule antagonists: luciferase biochemical (cell-free) qHTS assay (AID 1645840)
# Method in brief: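 P450-Glo CYP2D6 system: proluciferin substrate converted by enzyme to luciferin, read by luminescence proportional to activity. Enzyme-substrate mix with compound 10 min at room temperature, then NADPH regeneration 1 h before detection reagent.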
# [2] = target: Cytochrome P450 2C9 (Homo sapiens) (UniProt P11712); assay: Cytochrome P450 family 2 subfamily C member 9 (CYP2C9) small molecule antagonists: luciferase biochemical (cell-free) qHTS assay (AID 1645842)
# Method in brief: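 P450-Glo CYP2C9 system: proluciferin substrate with enzyme in mix containing 0.4% BSA, 10 min at room temperature, then NADPH regeneration solution added and incubated 1 h at 37C. Detection reagent stopped reaction; luminescence read after 20 min as RLU.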
# Note: nearly all actives have a fitted effect of over 55% in size.
# Potency is the fitted concentration of half-maximal effect.
# Chain of Cytochrome P450 2D6 (Homo sapiens) (P10635 whole entry, looked up): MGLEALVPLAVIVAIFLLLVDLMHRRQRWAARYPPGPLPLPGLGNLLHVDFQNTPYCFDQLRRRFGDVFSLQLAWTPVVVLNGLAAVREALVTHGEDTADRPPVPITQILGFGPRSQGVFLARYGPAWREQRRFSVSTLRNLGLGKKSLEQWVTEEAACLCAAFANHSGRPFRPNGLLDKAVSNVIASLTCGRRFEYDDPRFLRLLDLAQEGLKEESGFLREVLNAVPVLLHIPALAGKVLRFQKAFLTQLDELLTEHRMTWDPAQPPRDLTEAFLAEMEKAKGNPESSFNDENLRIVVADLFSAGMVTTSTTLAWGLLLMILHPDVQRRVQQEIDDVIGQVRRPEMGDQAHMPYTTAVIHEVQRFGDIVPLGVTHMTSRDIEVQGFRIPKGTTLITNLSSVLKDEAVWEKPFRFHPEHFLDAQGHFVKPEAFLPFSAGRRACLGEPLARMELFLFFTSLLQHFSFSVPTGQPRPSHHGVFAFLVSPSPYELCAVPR
# Chain of Cytochrome P450 2C9 (Homo sapiens) (P11712 whole entry, looked up): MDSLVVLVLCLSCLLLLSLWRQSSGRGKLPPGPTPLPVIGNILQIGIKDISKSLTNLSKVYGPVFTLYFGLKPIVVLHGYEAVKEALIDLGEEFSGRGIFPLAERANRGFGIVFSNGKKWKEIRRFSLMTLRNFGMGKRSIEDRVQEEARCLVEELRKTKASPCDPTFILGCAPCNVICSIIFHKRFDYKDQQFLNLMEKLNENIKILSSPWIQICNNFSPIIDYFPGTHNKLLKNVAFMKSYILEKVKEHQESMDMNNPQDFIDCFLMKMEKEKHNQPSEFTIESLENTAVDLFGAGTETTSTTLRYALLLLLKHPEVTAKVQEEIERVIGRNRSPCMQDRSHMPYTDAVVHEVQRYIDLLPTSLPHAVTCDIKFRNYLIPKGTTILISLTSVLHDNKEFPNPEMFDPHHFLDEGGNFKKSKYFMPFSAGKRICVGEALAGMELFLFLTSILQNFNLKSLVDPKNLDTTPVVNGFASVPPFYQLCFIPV
Compound,Potency [1],Potency [2]
Cc1cccc(NC(c2ccccc2F)c2ccc3ccc(C)nc3c2O)n1 (stereo not drawn),inactive,6.01 µM (active)
CCn1cc(/C=C(\NC(=O)c2ccc(C)cc2)C(=O)NCCCn2ccnc2)c2ccccc21,0.169 µM (active),1.34 µM (active)
COc1ccc(CC2c3cc(OC)c(OC)cc3CCN2CCC(=O)OCCCCCOC(=O)CCN2CCc3cc(OC)c(OC)cc3C2Cc2ccc(OC)c(OC)c2)cc1OC (stereo not drawn),inactive,21.3 µM (active)
Cc1ccc(NC(=O)Cn2c(=O)n(CCC(=O)NCc3ccc4c(c3)OCO4)c(=O)c3sccc32)c(C)c1,1.69 µM (active),2.13 µM (active)
O=C(CCCCCn1c(=O)c2sccc2n(CC(=O)Nc2cccc(Cl)c2)c1=O)NCc1ccc2c(c1)OCO2,0.0268 µM (active),0.239 µM (active)
COCCOc1nc(N)c2[nH]c(=O)n(Cc3ccc(C(=O)O)cc3)c2n1,inactive,inactive
CCN(CC)S(=O)(=O)c1ccc2c(c1)nc(CN(C)C(=O)Nc1cccc(Cl)c1)n2C,26.8 µM (active),0.849 µM (active)
COc1ccc(Br)c2c1-c1nc(NC(=O)c3ccccc3SC)sc1C2,inactive,inactive
CC1=C(C(=O)Nc2cccc(CN)c2)C(c2ccccc2Cl)N=C(Nc2nc3ccccc3o2)N1 (stereo not drawn),3.38 µM (active),5.35 µM (active)
Cc1ccc(OCC(=O)Nc2cccc(OCc3cc(=O)n4cccc(C)c4n3)c2)cc1C,inactive,0.756 µM (active)
CCOc1ccc(CNC(=O)Cn2c(=O)c3cccn3c3ccc(F)cc32)cc1OC,inactive,inactive
CC1=C(C(=O)Nc2nnc(C)s2)C(c2ccccc2Cl)N=C(Nc2nc3ccccc3o2)N1 (stereo not drawn),inactive,9.52 µM (active)
COc1ccc(CCNc2nc(SCc3cccc(F)c3)nc3ccccc23)cc1OC,0.301 µM (active),0.756 µM (active)
CCOC(=O)c1ccc(NC(=O)c2cc(=O)c3ccc(C)c(C)c3o2)cc1,inactive,inactive
COc1ccc(CN(C2CCCCC2)[S+](C)(=O)[O-])cc1OC,inactive,6.74 µM (active)
CCCCn1cnc2cc(NCc3ccccc3Cl)ccc21,0.12 µM (active),2.13 µM (active)
COc1cc(C(=O)NC(c2ccccc2Cl)c2cc(Cl)c3cccnc3c2O)cc(OC)c1OC (stereo not drawn),inactive,15.1 µM (active)
NCC1OC(OC2C(N)CC(N)C(OC3OC(CO)C(O)C(N)C3O)C2O)C(N)CC1O (stereo not drawn),inactive,inactive
O=C(O)C1CSC(C(=O)O)N1 (stereo not drawn),inactive,inactive
CCOc1ccc(-c2cc(NC(=O)Nc3ccccc3Cl)c(C(=O)OC)s2)cc1,inactive,5.35 µM (active)
COc1ccc(CNC(=O)Cn2c(SCC(=O)Nc3ccc(C)c(C)c3)nc3ccccc32)cc1,inactive,2.39 µM (active)
COc1ccc(-n2nc3c(N4CCCC(C(=O)NCc5ccc(C)cc5)C4)nnc(C)c3c2C)cc1 (stereo not drawn),3.79 µM (active),inactive
Nc1c(-c2nc(-c3ccc4c(c3)OCO4)cs2)c2ccccn2c1C(=O)c1ccccc1,inactive,0.425 µM (active)
CC1(C#N)CCN(c2c(C(=O)N3CCC(S(C)(=O)=O)CC3)cnc3cc(F)c(F)cc23)CC1,inactive,inactive
O=C(NC1CCCCC1)c1ccc(CSc2nc3cccnc3n2Cc2ccccc2F)cc1,9.52 µM (active),0.338 µM (active)

Compound,Potency [1],Potency [2]
COc1ccc(NC(=O)C2=C(C)Nc3nc(SCc4ccccc4C)nn3C2c2cc(OC)c(O)c(OC)c2)cc1 (stereo not drawn),inactive,inactive
Cc1cccc(NC(c2cccc(Cl)c2)c2ccc3cccnc3c2O)n1 (stereo not drawn),inactive,28.2 µM (active)
Cc1ccc(-n2nc3c(N4CCCC(C(=O)NCc5ccccc5C)C4)nnc(C)c3c2C)cc1 (stereo not drawn),9.52 µM (active),2.68 µM (active)
CCCCCCCCCCCCCCCCNc1ccc(C(=O)O)cc1,inactive,inactive
COc1ccc(-n2nc3c(N4CCCC(C(=O)NCCc5ccccc5C)C4)nnc(C)c3c2C)cc1 (stereo not drawn),2.68 µM (active),0.674 µM (active)
Cc1ccnc(NC(c2cccc(O)c2)c2ccc3ccc(C)nc3c2O)c1 (stereo not drawn),13.5 µM (active),9.52 µM (active)
CCc1ccc(-n2c(SCc3ccccc3C)nc3[nH]ncc3c2=O)cc1,9.52 µM (active),19 µM (active)
COc1ccc(-c2noc(CCCC(=O)Nc3cccc(Cl)c3C)n2)cc1,inactive,3.79 µM (active)
CCOC(=O)c1ccc(N2C(=O)c3n[nH]c(-c4ccco4)c3C2c2ccc(C)cc2)cc1 (stereo not drawn),inactive,2.39 µM (active)
C=CCNCCCCCC[N+](C)(C)C,inactive,inactive
Nc1ccn(C2O[C@H](CO)[C@@H](O)[C@@H]2O)c(=O)n1 (stereo partly drawn),inactive,inactive
CC1=C(C(=O)Nc2cccc(-c3cn[nH]c3)c2)C(c2ccccc2Cl)N=C(Nc2nc3ccccc3o2)N1 (stereo not drawn),21.3 µM (active),1.07 µM (active)
CCc1ccc(CNC(=O)C2CCCN(c3nnc(C)c4c(C)n(-c5ccccc5)nc34)C2)cc1 (stereo not drawn),10.7 µM (active),8.49 µM (active)
Cc1ccc(S(=O)(=O)Nc2nc3n(n2)C(c2ccc(F)cc2)C=C(c2ccccc2)N3)cc1 (stereo not drawn),inactive,inactive
Cc1ccc(C)c(NC(=O)Cn2cc(C(=O)c3ccco3)c3ccccc32)c1,0.425 µM (active),inactive
Cc1ccc(CNC(=O)C2CCN(S(=O)(=O)c3c(C)noc3/C=C/c3ccccc3F)CC2)o1,inactive,inactive
Cc1cc(O)c(Cl)c(C)c1Cl,inactive,inactive
Cc1oc(-c2ccccc2F)nc1Cn1c(SCc2ccccc2F)nc2ccncc21,12 µM (active),9.52 µM (active)
Cc1cccc(C)c1NC(=O)Cn1cc(C(=O)c2ccco2)c2ccccc21,9.52 µM (active),3.79 µM (active)
Cc1ccc(C)c(NC(=O)C2CCN(S(=O)(=O)c3c(C)noc3/C=C/c3cccs3)CC2)c1,2.39 µM (active),0.849 µM (active)
O=C(CC1N=C2c3ccccc3N=C(SCc3ccc(Cl)cc3)N2C1=O)NCCc1ccccc1 (stereo not drawn),2.13 µM (active),1.9 µM (active)
CCCOCc1cc(CN2CCN(c3cccc(Cl)c3)CC2)c(O)c2ncccc12,inactive,6.74 µM (active)
CCOc1cc(CNC(=O)c2ccc(C)c(NC(=O)c3nsc4ccccc34)c2)ccc1OC,inactive,1.51 µM (active)
CCn1cc2nc(SCC(=O)Nc3ccc(OC)c(OC)c3)n(Cc3ccc(Cl)cc3)c(=O)c2n1,9.52 µM (active),3.79 µM (active)
